These results are taken from PubChem BioAssay (NCATS).

Records with an inconclusive call do not appear. The source made the active and inactive calls. Calls come from the whole dose curve; as a rule, active = well fitted cell-killing curve with a large enough effect; inconclusive = small, poorly fitted or top-dose-only effect, or effect the other way; inactive = no such curve, though single readings can be large or run the other way.
Potency is the fitted concentration of half-maximal effect.

The experiment is described as follows: Viability qHTS for spleen associated tyrosine kinase inhibitor (SYKi) drug resistant MV4-11 cells (AID 1963824). Note: nearly all actives have a fitted effect of over 35% in size. As to conditions: SYKi-resistant MV4-11 viability, CellTiter-Glo, 72 h; series mostly up to 45 µM; viability, % of control: at the top concentration. Summed up:
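SYK inhibitor-resistant MV4-11 AML cells, 500 per well, added to predispensed compounds and incubated 72 hr at 37 C, 5% CO2. Viability measured by CellTiter-Glo luminescence after 10 min at room temperature.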
(In general: qHTS replaces the single test concentration by a dilution series.)
Turning to `Cn1nc(C(C)(C)C)cc1C(=O)N[C@@H](Cc1cccc(Cl)c1)C(=O)NCC#N`, the Potency is 13 µM (active).

Regarding `Cc1cccc(N(C)C(=S)Oc2ccc3c(c2)CCC3)c1`, the Potency is 18.4 µM (active).

On to `O=S(=O)(c1ccccc1)N(CC(F)(F)F)c1ccc(C(O)(C(F)(F)F)C(F)(F)F)cc1`, for which the Potency is 8.2 µM (active). `C=CCCN1CCC2(CC1)CN(C(=O)c1c(F)cccc1F)c1ccc(Cl)cc12`: the Potency was 10.3 µM (active). Still for that read-out and setting: the result for `Cn1nccc1-c1ccccc1Oc1ccc(S(=O)(=O)Nc2nccs2)cc1C#N` reads 13 µM (active); that for `COc1cc2ncnc(Nc3ccc(F)c(Cl)c3)c2cc1O`, 9.2 µM (active). Still for that read-out and setting: then `CNCCC(c1cccs1)c1ccc(O)c2ccccc12` (centres undefined), with 14.6 µM (active); and `COc1ccc(C2OCC3C(c4cc(OC)c5c(c4)OCO5)OCC23)cc1OC` (centres undefined), with 8.93 µM (active). In the case of `C[C@@H]1C(=O)O[C@H]2CC34[C@H]5C[C@@H](C(C)(C)C)C36[C@@H](OC(=O)[C@@H]6O)O[C@@]4(C(=O)O5)[C@]21O` (some centres undefined), the “viability, % of control” value was 102% [at 17.3 µM] (inactive).

Take `O=C(NCc1ccccc1)[C@H](Cc1ccccc1)NC(=O)[C@H]1O[C@@H]1C(=O)NCCc1ccc(O)cc1`: the Potency was 13.2 µM (active). The same measure, in the same setting: the result for `COc1ccc(Oc2cc(C)c(-c3csc(NC(=O)c4ccncc4)n3)c(C)c2)cc1` reads 0.092 µM (active); that for `O[C@@](Cc1ncc(CC2(C(F)(F)F)CC2)[nH]1)(c1ccc(-n2cccn2)cc1)C(F)(F)F`, 14.6 µM (active). Regarding `O=S(=O)(/N=C/c1c(O)ccc2ccccc12)c1cccs1`, the “viability, % of control” value is 86.6% (inactive). Turning to `CC(=O)O[C@H]1[C@H](Oc2ccccc2COC(=O)C2(O)C=CCCC2=O)O[C@H](CO)[C@@H](O)[C@@H]1O` (some centres undefined), the “viability, % of control” value was 68.7% [at 17.3 µM] (inactive).
